The values below come from PubChem BioAssay.

Active and inactive are the calls of the source. Unless noted, no rule for the calls is given here.

A short description of experiment [1]: compound effects on lung adenocarcinoma cell viability – A549, calcein-AM fluorescence, 48 h, basal, profiling panel (AID 1162). Also: test concentration not given here. To be noted: higher = more signal.
The nature of experiment [2]: compound effects on differentiated 3T3-L1 adipocyte viability – cell-based, 3T3-L1 adipocytes, calcein-AM fluorescence, 48 h, basal, profiling panel (AID 1163). Also: test concentration not given here. The settings on record: 3T3-L1 adipocytes viability, higher = more signal.
The nature of experiment [3]: compound effects on hepatocellular carcinoma cell viability – HepG2, calcein-AM fluorescence, 48 h, basal, profiling panel (AID 1164). Also: test concentration not given here. The settings on record: higher = more signal.
Experiment [4] is described as follows: compound effects on multiple myeloma cell viability – MM1S, calcein-AM fluorescence, 48 h, basal, profiling panel (AID 1165).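 Also: viability of MM1S multiple myeloma cells under basal unstimulated conditions; test concentration not given here.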 To be noted: higher = more signal.
Experiment [5] in a line: calcein-AM signal in unstimulated myeloma cells – cell-based, calcein-AM fluorescence, 48 h, PK04 Diversity Set, profiling panel (AID 1166).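 Also: cells grown under basal conditions without added stimulus; test concentration not given here.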 The settings on record: RPMI8226 myeloma viability, higher = more signal.
Experiment [6] can be described thus: JC-1 mitochondrial signal, unstimulated HepG2 cells – cell-based, JC-1 fluorescence, 24 h, 100 nL compound, profiling panel (AID 1167). Also: test concentration not given here. The settings on record: HepG2 mitochondrial potential, higher = more signal.
A short description of experiment [7]: JC-1 mitochondrial signal, unstimulated adipocytes – cell-based, JC-1 fluorescence, 3T3-L1 adipocytes, 24 h, 100 nL compound, profiling panel (AID 1168). Also: test concentration not given here. To be noted: JC-1 mitochondrial fluorescence, higher = more signal, called active from +8 up or from −8 down.
Experiment [8] can be described thus: JC-1 mitochondrial signal, unstimulated myeloma cells – cell-based, JC-1 fluorescence, RPMI8226, 24 h, 100 nL compound, profiling panel (AID 1169). Also: test concentration not given here. To be noted: JC-1 mitochondrial potential fluorescence, higher = more signal.
Experiment [9] can be described thus: JC-1 mitochondrial signal, unstimulated MM1S myeloma – cell-based, JC-1 fluorescence, 24 h, 100 nL compound, profiling panel (AID 1170). Also: test concentration not given here. The settings on record: MM1S mitochondrial potential, higher = more signal.
Experiment [10] in a line: resazurin metabolic signal in A549 cells – cell-based, resazurin fluorescence, 24 h, PK04 Diversity Set, profiling panel (AID 1171). Also: test concentration not given here. To be noted: A549 viability, higher = more signal, called active from +8 up or from −8 down. (Alamar Blue is a resazurin reagent that responds to reducing activity.)
The nature of experiment [11]: resazurin metabolic signal in HepG2 cells – cell-based, resazurin fluorescence, 24 h, PK04 Diversity Set, profiling panel (AID 1172). Also: test concentration not given here. To be noted: HepG2 viability, higher = more signal.
The nature of experiment [12]: budding yeast growth changes without added modifier – OD600, strain BY4716, 24 h, basal condition, primary screen (AID 1173). The settings on record: S. cerevisiae BY4716 growth, OD600, 24 h; higher = more signal, called active from +8 up or from −8 down.
A short description of experiment [13]: viability profiling in MM1S myeloma cells – cell-based, resazurin fluorescence, basal, 24 h, PK04 Diversity Set, profiling panel (AID 1174). Also: test concentration not given here. To be noted: higher = more signal, called active from +8 up or from −8 down.
The target of experiment [14] is Dihydroorotate dehydrogenase (quinone), mitochondrial (Plasmodium falciparum (isolate 3D7)) (UniProt Q08210). The experiment can be described thus: inhibition of P. falciparum DHODH – biochemical, C-terminal His tag, absorbance 600 nm, primary screen (AID 1175).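 Also: recombinant parasite enzyme with a five histidine tag at its C terminus; test concentration not given here.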 To be noted: PfDHODH enzyme, DCIP absorbance 600 nm; higher = more signal, called active from +8 up or from −8 down.
Sequence of Dihydroorotate dehydrogenase (quinone), mitochondrial (Plasmodium falciparum (isolate 3D7)) (Q08210 whole entry, looked up): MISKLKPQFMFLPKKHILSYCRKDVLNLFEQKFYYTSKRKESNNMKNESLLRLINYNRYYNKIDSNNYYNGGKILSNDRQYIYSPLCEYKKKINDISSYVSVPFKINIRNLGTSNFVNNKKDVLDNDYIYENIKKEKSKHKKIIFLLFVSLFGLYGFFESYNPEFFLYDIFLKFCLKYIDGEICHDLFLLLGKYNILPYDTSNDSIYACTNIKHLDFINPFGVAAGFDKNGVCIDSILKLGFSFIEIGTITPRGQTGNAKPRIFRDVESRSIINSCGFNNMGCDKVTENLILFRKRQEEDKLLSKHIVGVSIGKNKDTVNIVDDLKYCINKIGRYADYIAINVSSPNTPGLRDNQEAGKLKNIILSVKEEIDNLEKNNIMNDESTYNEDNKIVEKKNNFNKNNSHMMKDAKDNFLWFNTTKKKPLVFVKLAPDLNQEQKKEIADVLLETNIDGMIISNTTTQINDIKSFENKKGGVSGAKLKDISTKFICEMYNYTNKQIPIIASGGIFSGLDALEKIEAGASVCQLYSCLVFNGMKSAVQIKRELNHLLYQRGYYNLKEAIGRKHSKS

Experiment [15] can be described thus: inhibition of PAO1 biofilm formation – strain PAO1, LB-PBS medium, absorbance 600 nm, primary screen (AID 1176). Also: test concentration not given here. To be noted: P. aeruginosa PAO1 growth/biofilm, A600, 12 h; higher = more signal.
A short description of experiment [16]: growth modulation of vineyard yeast isolate – strain RM11-1a, OD600, basal, 24 h, primary screen (AID 1177).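 Also: cultures grown under basal conditions with no added stressor; test concentration not given here.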 The settings on record: S. cerevisiae RM11-1a growth, OD600, 24 h; higher = more signal, called active from +8 up or from −8 down.
Experiment [17] in a line: growth of efflux-deficient E. coli DRC39 – strain DRC39, OD650, 24 h, E. coli filamentation inducers, primary screen (AID 1178).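 Also: growth measured as culture turbidity by optical density at 650 nm; test concentration not given here.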 The settings on record: E. coli DRC39 acrAB, higher = more signal, called active from +8 up or from −8 down.
A short description of experiment [18]: growth of efflux-deficient E. coli DRC39 – strain DRC39, OD650, 48 h, E. coli filamentation inducers, primary screen (AID 1179).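 Also: screen aims at cell division blockers that make cells filament.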 To be noted: E. coli DRC39 delta-acrAB growth, higher = more signal, called active from +8 up or from −8 down.
The nature of experiment [19]: viability profiling in RPMI8226 myeloma cells – cell-based, resazurin fluorescence, basal, 24 h, PK04 Diversity Set, profiling panel (AID 1180).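 Also: RPMI8826 multiple myeloma cell line at 5000 cells per well; test concentration not given here.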 The settings on record: higher = more signal.
Experiment [20] concerns the target E3 ubiquitin-protein ligase XIAP (Homo sapiens) (UniProt P98170). The experiment can be described thus: small molecules binding XIAP protein – biophysical, small-molecule microarray, fluorescence 635 nm, primary screen (AID 1181).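 Also: score merges 667 nm emission and signal to noise over triplicate slides.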 The settings on record: higher = more signal.

Sequence of E3 ubiquitin-protein ligase XIAP (Homo sapiens) (P98170 whole entry, looked up): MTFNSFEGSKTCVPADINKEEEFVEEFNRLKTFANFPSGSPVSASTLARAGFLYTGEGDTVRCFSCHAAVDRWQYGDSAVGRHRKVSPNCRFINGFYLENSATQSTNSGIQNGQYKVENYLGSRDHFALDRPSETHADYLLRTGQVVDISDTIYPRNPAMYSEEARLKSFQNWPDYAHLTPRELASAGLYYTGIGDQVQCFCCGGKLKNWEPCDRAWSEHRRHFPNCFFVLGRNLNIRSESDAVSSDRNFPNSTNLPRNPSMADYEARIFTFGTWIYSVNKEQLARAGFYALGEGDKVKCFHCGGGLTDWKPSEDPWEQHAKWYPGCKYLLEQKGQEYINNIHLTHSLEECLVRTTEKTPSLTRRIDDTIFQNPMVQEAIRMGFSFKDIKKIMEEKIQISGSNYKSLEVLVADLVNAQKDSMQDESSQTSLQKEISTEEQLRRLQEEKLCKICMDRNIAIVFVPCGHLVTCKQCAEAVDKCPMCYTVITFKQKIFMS

As for `COC(=O)[C@H](Cc1ccccc1)NC(=O)[C@@H](C)CO`, the z-score in [1] was -0.457; in experiment [2], 0.802; in experiment [3], -0.196; in [4], -2.56; in experiment [5], -2.56; in experiment [6] it was 0.892. Besides, the z-score was -0.218 (inactive) in [7]; -0.186 in experiment [8]; -0.209 in experiment [9]; -0.234 (inactive) in experiment [10]; -0.427 in experiment [11]; -0.462 (inactive) in [12]. The z-score is -0.0481 (inactive) in [13]; 0.733 (inactive) in experiment [15]; 0.0469 (inactive) in experiment [16]; -1.48 (inactive) in experiment [17]; -0.84 (inactive) in experiment [18]; -0.376 in experiment [19]. Further, the composite z-score in experiment [14] is -2.16 (inactive); in experiment [20] it was 0.0154.

Consider `COC(=O)CC=C[C@@H](C)[C@@H](C=NOC(C)CN1CCCc2nc(C)c(C)cc21)NS(=O)(=O)c1ccc(C)cc1` (stereo not given in full), for which the z-score was 0.969 in [1]; -0.176 in [2]; 0.0666 in experiment [3]; -1.08 in [4]; -0.427 in experiment [5]; -0.486 in [6]. Also, the z-score in experiment [7] was -0.774 (inactive); in experiment [8] it was 0.462; in experiment [9], -0.534; in [10] it was -0.726 (inactive); in experiment [11] it was -0.566; in experiment [12] it was 0.21 (inactive). The z-score in experiment [13] is -0.47 (inactive); in experiment [15], 0.253 (inactive); in [16], 0.253 (inactive); in experiment [17] it was 0.157 (inactive); in experiment [18], -0.0007 (inactive); in experiment [19], -1.32. Moreover, the composite z-score was 0.899 (inactive) in experiment [14] and 0.222 in experiment [20].

Regarding `CO[C@H]1COC(=O)CCC[C@H](C)[C@@H](OC)COC(=O)CC=C[C@@H]1C`, the z-score was 0.0792 in [1]; 0.751 in [2]; 0.205 in experiment [3]; 0.105 in experiment [4]; 0.471 in [5]; -0.503 in experiment [6]. In addition, the z-score is -0.713 (inactive) in [7]; -0.483 in experiment [8]; -0.866 in experiment [9]; 0.0382 (inactive) in [10]; 0.367 in experiment [11]; -0.721 (inactive) in experiment [12]. In addition, the z-score in experiment [13] is -1.18 (inactive); in [15], -0.339 (inactive); in experiment [16] it was -1.02 (inactive); in [17], 0.42 (inactive); in [18], 0.0526 (inactive); in experiment [19] it was 1.07. In addition, the composite z-score in experiment [14] is -1.58 (inactive); in experiment [20] it was 0.0029.

For `CO[C@@H]1COC(=O)[C@@H]2CCCN2C(=O)[C@@H](C)COC(=O)CCC[C@H]1C`, the z-score was -0.0294 in experiment [1]; -0.0132 in experiment [2]; 0.586 in experiment [3]; -0.407 in [4]; 0.498 in experiment [5]; -0.189 in experiment [6]. Further, the z-score in experiment [7] was -2.2 (inactive); in [8], -0.0065; in experiment [9], -1.2; in experiment [10], -1.07 (inactive); in [11], -0.668; in [12], -0.482 (inactive). For the same compound, the z-score in experiment [13] was -0.27 (inactive); in experiment [15], -0.197 (inactive); in [16], -2.66 (inactive); in experiment [17], -0.0549 (inactive); in experiment [18], -0.0609 (inactive); in [19], -0.304. Also, the composite z-score in experiment [14] is -1.47 (inactive); in experiment [20], 0.134.

On to `CCN1C(=O)[C@H]2[C@H]3[C@H](O)[C@H](O)CC(=NO[C@H](C)c4cn([C@@H]5COC[C@H]5O)nn4)[C@@H]3CC[C@H]2C1=O`, for which the z-score in experiment [1] is 0.165; in experiment [2] it was -0.736; in experiment [3], -0.127; in [4], -0.0272; in experiment [5] it was 0.215; in experiment [6], -0.407. Besides, the z-score was -1.37 (inactive) in experiment [7]; 0.125 in experiment [8]; -0.11 in experiment [9]; -0.232 (inactive) in experiment [10]; -1.28 in [11]; 1.15 (inactive) in experiment [12]. In addition, the z-score in [13] was -0.917 (inactive); in [15] it was 1.46 (inactive); in [16], 0.539 (inactive); in experiment [17], 0.319 (inactive); in experiment [18], -0.787 (inactive); in experiment [19] it was -0.767. Further, the composite z-score was 0.871 (inactive) in [14] and -0.124 in experiment [20].
